Measurements from PubChem BioAssay AID1159580 (chemical genetic matrix, 2015).
In all, about 5,500 compounds went through this assay and about 2,000 (36%) were called active. Inconclusive results (about 18%) are left out. No stated cut-off is given here; in the data, active means normalized growth mostly below about 0.91 (no sharp cut-off); inconclusive means no clear call, values can overlap the other calls; inactive means mostly above about 0.92. The list shows a part of the results.

Experiment: chemical genetic growth profiling, strain panel (AID 1159580);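 further: tested at 20 µM; growth read once vehicle control cultures reached saturation at 30 °C; 1 = growth at the plate median or of vehicle wells; lower values mean less growth of the strain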
Conditions: S. cerevisiae deletion strains, growth OD

Measured: normalized growth

O=C(O)/C=C/C=C/c1ccc2c(c1)OCO2
inactive: locus YHR030C, strain SLT2, active compounds read low 0.899 | locus YHR079C, strain IRE1, active compounds read low 0.884 | locus YJL095W, strain BCK1, active compounds read low 0.897 | locus YJR066W, strain TOR1, active compounds read low 0.873 | locus YLR113W, strain HOG1, active compounds read low 0.958 | locus YNL183C, strain NPR1, active compounds read low 0.886 | locus YOR231W, strain MKK1, active compounds read low 0.893 | locus YPL256C, strain CLN2, active compounds read low 0.945
